From the supplement of paper PMC10646978 come the findings set out here.

What all share (details): modulator concentration 10 µM
Test [1] relates to RAW-Dual (murine macrophage reporter line). The experiment in a line: NF-kB reporter (SEAP) activity fold change vs agonist alone; higher = enhanced NF-kB activity. Summed up: (§1)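 Compound reached 10 μM final in each well by pin transfer, onto RAW-Dual murine macrophage reporter cells seeded at 50 000 per well in 384-well plates. After 1 hour at 37 °C, the cells were stimulated overnight with a PRR agonist. SEAP in the supernatant was read with QUANTI-Blue at 620 nm absorbance for NF-κB, and Lucia luciferase was read with QUANTI-Luc luminescence for IRF. Each signal was turned into fold change against the mean agonist-only control on the same plate, and two replicate plates were averaged with propagated errors.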

Test [2] has the same test system. Put plainly: IRF reporter (Lucia luciferase) activity fold change vs agonist alone; higher = enhanced IRF activity. Summed up:
as §1

The test system is the same in test [3]. Put plainly: viability score (confluency relative to resting cells, overnight) (fraction); higher = more viable, active = viable (0.7 or more). In a few lines:
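RAW-Dual macrophages in 384-well plates were incubated overnight with compound, final concentration 10 μM. Confluency images from IncuCyte were processed in IncuCyte software into two masks covering all imaged wells. The viability score is each well's confluency relative to resting cells, and a compound met the cutoff when both masks exceeded 70% of resting cells.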

The mark [4] stands for this setting: agonist: CpG ODN 1826 0.5 ug/mL.

± gives the standard deviation.

In the case of `CC1CC(=O)C2=C(C1)OC(N)=C(C#N)C2c1ccc(F)cc1` (configuration not stated), the NF-kB reporter in test [1] (setting [4]) amounted to 0.894 ± 0.09; in test [1] (agonist: LPS 0.1 ug/mL), 1.01 ± 0.1; in test [1] (agonist: MPLA […]), 0.935 ± 0.066. Also, the IRF reporter was found to be 0.874 ± 0.053 in test [2] (agonist: 3'3'-cGAMP 10 ug/mL), 1.08 ± 0.077 in test [2] (agonist: LPS 0.1 ug/mL) and 1.13 ± 0.2 in test [2] (agonist: MPLA […]). Further, in test [3], the viability score was 0.982 (active).
With `CC(=NN1CCN(C2c3ccccc3-c3ccccc32)CC1)c1ccccc1O`, the values for the NF-kB reporter in test [1] (setting [4]), in test [1] (agonist: LPS 0.1 ug/mL) and in test [1] (agonist: MPLA […]) were 0.953 ± 0.12, 0.94 ± 0.052 and 0.962 ± 0.069, respectively. In addition, the results for the IRF reporter in test [2] (agonist: 3'3'-cGAMP 10 ug/mL), in test [2] (agonist: LPS 0.1 ug/mL) and in test [2] (agonist: MPLA […]) were 1.02 ± 0.036, 1.35 ± 0.12 and 0.984 ± 0.086, respectively. Moreover, the viability score in test [3] is 1.02 (active).
Turning to `COc1cccc(C=Nc2cccc([N+](=O)[O-])c2C)c1O`, the NF-kB reporter in test [1] (setting [4]) turned out to be 0.661 ± 0.054; in test [1] (agonist: LPS 0.1 ug/mL), 0.906 ± 0.066; in test [1] (agonist: MPLA […]), 0.978 ± 0.035. Moreover, the results for the IRF reporter in test [2] (agonist: 3'3'-cGAMP 10 ug/mL), in test [2] (agonist: LPS 0.1 ug/mL) and in test [2] (agonist: MPLA […]) were 0.903 ± 0.077, 0.93 ± 0.088 and 0.948 ± 0.17, respectively. Further, the viability score in test [3] is 1 (active).
`Nc1ncnc2c1ncn2C1OC(COP(=O)(O)O)C(O)C1O` (configuration not stated): the NF-kB reporter in test [1] (setting [4]) amounted to 1.9 ± 0.51; in test [1] (agonist: LPS 0.1 ug/mL) it was 1.3 ± 0.089; in test [1] (agonist: MPLA […]) it was 1.55 ± 0.11. Besides, the IRF reporter amounted to 1.44 ± 0.052 in test [2] (agonist: 3'3'-cGAMP 10 ug/mL), 1.19 ± 0.13 in test [2] (agonist: LPS 0.1 ug/mL) and 1.19 ± 0.14 in test [2] (agonist: MPLA […]). Moreover, the viability score in test [3] is 0.97 (active).
In the case of `CC#C[C@]1(O)CC[C@H]2[C@@H]3CCC4=CC(=O)CCC4=C3[C@@H](c3ccc(N(C)C)cc3)C[C@@]21C`, the NF-kB reporter was found to be 0.955 ± 0.093 in test [1] (setting [4]), 0.722 ± 0.15 in test [1] (agonist: LPS 0.1 ug/mL) and 1.39 ± 0.15 in test [1] (agonist: MPLA […]). Besides, the IRF reporter is 0.863 ± 0.048 in test [2] (agonist: 3'3'-cGAMP 10 ug/mL), 0.868 ± 0.033 in test [2] (agonist: LPS 0.1 ug/mL) and 1.05 ± 0.31 in test [2] (agonist: MPLA […]). For the same compound, in test [3], the viability score was 1 (active).
Turning to `COc1ccc(C=Nn2cc(-c3ccc(Cl)cc3)nc2N=Cc2cc(Br)cc(Br)c2O)cc1`, the NF-kB reporter was 0.863 ± 0.068 in test [1] (setting [4]), 0.919 ± 0.067 in test [1] (agonist: LPS 0.1 ug/mL) and 0.874 ± 0.094 in test [1] (agonist: MPLA […]). In addition, the IRF reporter in test [2] (agonist: 3'3'-cGAMP 10 ug/mL) amounted to 0.883 ± 0.037; in test [2] (agonist: LPS 0.1 ug/mL) it was 1.08 ± 0.14; in test [2] (agonist: MPLA […]), 1.07 ± 0.23. Moreover, in test [3], the viability score was 1.02 (active).
In the case of `Br.Cc1ccc(Sc2ccccc2N2CCNCC2)c(C)c1`, the NF-kB reporter in test [1] (setting [4]) amounted to 0.328 ± 0.078; in test [1] (agonist: LPS 0.1 ug/mL), 0.944 ± 0.11; in test [1] (agonist: MPLA […]), 1.78 ± 0.15. In addition, the values for the IRF reporter in test [2] (agonist: 3'3'-cGAMP 10 ug/mL), in test [2] (agonist: LPS 0.1 ug/mL) and in test [2] (agonist: MPLA […]) were 0.491 ± 0.057, 1.27 ± 0.32 and 1.03 ± 0.12, respectively. Also, in test [3], the viability score is 0.527 (inactive).
As for `CC1CCc2nnc(OCC3CCCN3C)cc2C1` (configuration not stated), the NF-kB reporter in test [1] (setting [4]) came out at 0.837 ± 0.051; in test [1] (agonist: LPS 0.1 ug/mL), 0.793 ± 0.11; in test [1] (agonist: MPLA […]), 0.99 ± 0.059. The figures for the IRF reporter in test [2] (agonist: 3'3'-cGAMP 10 ug/mL), in test [2] (agonist: LPS 0.1 ug/mL) and in test [2] (agonist: MPLA […]) were 0.972 ± 0.061, 1.19 ± 0.25 and 1.22 ± 0.48, respectively. Besides, in test [3], the viability score was 0.996 (active).
With `Cl.Nc1c2c(nc3ccccc13)CCCC2`, the NF-kB reporter in test [1] (setting [4]) turned out to be 0.172 ± 0.048; in test [1] (agonist: LPS 0.1 ug/mL), 0.751 ± 0.041; in test [1] (agonist: MPLA […]) it was 0.918 ± 0.06. In addition, the results for the IRF reporter in test [2] (agonist: 3'3'-cGAMP 10 ug/mL), in test [2] (agonist: LPS 0.1 ug/mL) and in test [2] (agonist: MPLA […]) were 0.616 ± 0.024, 0.806 ± 0.25 and 0.837 ± 0.12, respectively. The viability score in test [3] was 0.995 (active).
As for `Cc1cc(OCC(O)CN2CCCCC2C)cc(C)c1Cl.Cl` (configuration not stated), the NF-kB reporter in test [1] (setting [4]) stood at 0.79 ± 0.15; in test [1] (agonist: LPS 0.1 ug/mL) it was 0.97 ± 0.08; in test [1] (agonist: MPLA […]), 0.796 ± 0.048. Further, the IRF reporter in test [2] (agonist: 3'3'-cGAMP 10 ug/mL) worked out at 0.955 ± 0.048; in test [2] (agonist: LPS 0.1 ug/mL), 1.2 ± 0.17; in test [2] (agonist: MPLA […]), 1.25 ± 0.23. Also, the viability score in test [3] is 0.923 (active).
As to `CCOC(=O)C1=C(C)NC(C)=C(C(=O)OCC)C1c1ccc(F)cc1`, the NF-kB reporter worked out at 0.796 ± 0.067 in test [1] (setting [4]), 0.729 ± 0.059 in test [1] (agonist: LPS 0.1 ug/mL) and 1.8 ± 0.067 in test [1] (agonist: MPLA […]). Also, the IRF reporter in test [2] (agonist: 3'3'-cGAMP 10 ug/mL) was 1.05 ± 0.037; in test [2] (agonist: LPS 0.1 ug/mL) it was 0.987 ± 0.059; in test [2] (agonist: MPLA […]), 4.4 ± 0.55. Also, the viability score in test [3] is 0.244 (inactive).
